Assay results: PubChem BioAssay (NCI)
About 83,000 compounds went through this panel and 20% of them were active in at least one assay; those are over-represented in the sample as a whole.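 Results are percent growth after 48 hours of single-concentration exposure. 100 means growth as in untreated cells, lower positive values show inhibition; negative values down to -100 show cell death.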 Calls of active or inactive are those of the source. The calls were made as follows: active = growth percent below 10; inactive = the rest.

Experiments:
Test in all cases: NCI-60 one-dose screen, 48 h (100 = growth as untreated, 0 = no growth, -100 = all killed)
Conditions in all cases: 10 µM unless noted
NCI-H23 lung = tested on: NCI-H23 lung
NCI-H226 lung = tested on: NCI-H226 lung
NCI-H322M lung = tested on: NCI-H322M lung
HOP-62 NSCLC = tested on: HOP-62 NSCLC
NCI-H460 lung = tested on: NCI-H460 lung
HOP-92 NSCLC = tested on: HOP-92 NSCLC
NCI-H522 lung = tested on: NCI-H522 lung
A549/ATCC NSCLC = tested on: A549/ATCC NSCLC
786-0 renal = tested on: 786-0 renal
COLO 205 colon = tested on: COLO 205 colon

Measured: growth

COc1ccc(C2CC(c3cccc(OCCCCOc4cccc(C5=NN(C(C)=O)C(c6ccc(OC)cc6)C5)c4)c3)=NN2C(C)=O)cc1 (stereo not given)
inactive: NCI-H23 lung 57% | NCI-H226 lung 62.3% | NCI-H322M lung 91% | HOP-62 NSCLC 71.3% | NCI-H460 lung 66.6% | HOP-92 NSCLC 68.7% | NCI-H522 lung 53.2% | A549/ATCC NSCLC 68.2% | 786-0 renal 86.3% | COLO 205 colon 82.8%

N#Cc1c(-c2cccs2)cc(-c2cnccn2)nc1SCC(=O)N/N=C/c1ccccc1
inactive: NCI-H23 lung 40.8% | NCI-H226 lung 50.8% | NCI-H322M lung 63.5% | HOP-62 NSCLC 31.1% | NCI-H460 lung 17% | HOP-92 NSCLC 42.3% | NCI-H522 lung 67.3% | A549/ATCC NSCLC 46.8% | 786-0 renal 17.9% | COLO 205 colon 66.2%

CCN(CC)c1ccc(/C=N/NC(=O)c2ccc(S(N)(=O)=O)cc2)cc1
active: NCI-H460 lung 7.17% | 786-0 renal 9.66%
inactive: NCI-H23 lung 25.1% | NCI-H226 lung 45.1% | NCI-H322M lung 28.1% | HOP-62 NSCLC 18.6% | HOP-92 NSCLC 72.3% | NCI-H522 lung 18.7% | A549/ATCC NSCLC 26.1% | COLO 205 colon 11.1%

O=c1c2cc(-c3ccc(F)cc3F)ccc2n(O)c(=O)n1-c1cccc(C(F)(F)F)c1
inactive: NCI-H226 lung 14.3% | 786-0 renal 30.9% | COLO 205 colon 73.9%
active: NCI-H23 lung -2.77% | NCI-H322M lung 5.99% | HOP-62 NSCLC -9.23% | NCI-H460 lung 6.68% | HOP-92 NSCLC -30% | NCI-H522 lung -14.2% | A549/ATCC NSCLC 6.74%

COc1ccccc1N1CCN(C2=C(Cl)C(=O)c3ncccc3C2=O)CC1
inactive: NCI-H23 lung 56.3% | NCI-H226 lung 91% | NCI-H322M lung 92.4% | HOP-62 NSCLC 93.4% | NCI-H460 lung 75% | HOP-92 NSCLC 135% | A549/ATCC NSCLC 112% | 786-0 renal 107% | COLO 205 colon 106%
active: NCI-H522 lung 9.14%

O=C(CSc1nnc(-c2ccc(Cl)cc2)n1-c1ccccc1)Nc1ccccc1Cl
inactive: NCI-H23 lung 48.5% | NCI-H226 lung 48.7% | NCI-H322M lung 66.2% | HOP-62 NSCLC 115% | NCI-H460 lung 54.5% | HOP-92 NSCLC 101% | NCI-H522 lung 76.2% | A549/ATCC NSCLC 30.4% | 786-0 renal 42.1% | COLO 205 colon 88.7%

COc1ccc(OC)c(CCn2cncc2-c2c[nH]c3ccc(Cl)cc23)c1
active: NCI-H522 lung 3.34%
inactive: NCI-H23 lung 38.1% | NCI-H226 lung 59.5% | NCI-H322M lung 88.4% | HOP-62 NSCLC 49.5% | NCI-H460 lung 46.1% | HOP-92 NSCLC 20.8% | A549/ATCC NSCLC 33.3% | 786-0 renal 69.7% | COLO 205 colon 29.8%

CCn1c2ccc(/C=N/N(C)S(=O)(=O)CCN(C)C)cc2c2cc(/C=N/N(C)S(=O)(=O)CCN(C)C)ccc21
inactive: NCI-H23 lung 43.4% | NCI-H226 lung 40.8% | NCI-H322M lung 80.8% | HOP-62 NSCLC 101% | NCI-H460 lung 73.5% | HOP-92 NSCLC 42.4% | NCI-H522 lung 36% | A549/ATCC NSCLC 84.5% | 786-0 renal 50.3% | COLO 205 colon 92.8%

COc1cc(/C=N\NC(=O)c2ccc3nc(-c4ccc(Br)cc4)[nH]c3c2)cc(OC)c1OC
inactive: NCI-H23 lung 40.2% | NCI-H226 lung 48.7% | NCI-H322M lung 76.8% | HOP-62 NSCLC 72.6% | NCI-H460 lung 42.3% | HOP-92 NSCLC 34.4% | NCI-H522 lung 45.4% | A549/ATCC NSCLC 72.5% | 786-0 renal 38.4% | COLO 205 colon 32.5%

CCCN1C=C/C(=C\C(=O)n2ccc3ccccc32)c2ccccc21
inactive: NCI-H23 lung 72.9% | NCI-H226 lung 75.1% | NCI-H322M lung 80.2% | HOP-62 NSCLC 94.6% | NCI-H460 lung 94.5% | HOP-92 NSCLC 47.9% | NCI-H522 lung 78.4% | A549/ATCC NSCLC 84.9% | 786-0 renal 103% | COLO 205 colon 96.4%

CC(=C(c1ccc(OCCCN(C)C)cc1)c1ccc(OCCCN(C)C)cc1)c1ccc(Cl)cc1
inactive: NCI-H23 lung 84.8% | NCI-H226 lung 95.5% | NCI-H322M lung 95.1% | HOP-62 NSCLC 99.5% | NCI-H460 lung 99.6% | HOP-92 NSCLC 77.9% | NCI-H522 lung 94.1% | A549/ATCC NSCLC 79.8% | 786-0 renal 87.4% | COLO 205 colon 96.6%

CC(C)(O)c1cncc(-c2ccc3ncc(C#N)c(N4CCc5cc(F)c(Cl)cc54)c3c2)c1
active: NCI-H226 lung -6.33% | HOP-62 NSCLC 1.17% | HOP-92 NSCLC -8.73% | NCI-H522 lung -2.54% | A549/ATCC NSCLC 6.02% | 786-0 renal 8.75%
inactive: NCI-H23 lung 26.8% | NCI-H322M lung 11% | NCI-H460 lung 11.1% | COLO 205 colon 14.5%

O=C(CSc1nc2ccccc2c(=O)n1-c1ccc(Cl)cc1)N/N=C/c1ccc(Oc2ccc(Cl)cc2)cc1
active: NCI-H23 lung 3.12% | NCI-H460 lung -34.5% | HOP-92 NSCLC 2.59% | 786-0 renal -4.71%
inactive: NCI-H226 lung 75.6% | NCI-H322M lung 89.8% | HOP-62 NSCLC 32.6% | NCI-H522 lung 20.7% | A549/ATCC NSCLC 16.5% | COLO 205 colon 14.6%

NS(=O)(=O)c1nnc(/N=C/c2c(O)[nH]c3ccccc23)s1
inactive: NCI-H23 lung 96.3% | NCI-H226 lung 95% | NCI-H322M lung 104% | HOP-62 NSCLC 86.6% | NCI-H460 lung 105% | HOP-92 NSCLC 88.1% | NCI-H522 lung 99.9% | A549/ATCC NSCLC 108% | 786-0 renal 98.2% | COLO 205 colon 115%

O=C(NNc1nc2cc(F)cc(F)c2n2cccc12)c1cccnn1
active: NCI-H226 lung -3.91% | NCI-H460 lung 6.92% | NCI-H522 lung 0.0735%
inactive: NCI-H23 lung 21.7% | NCI-H322M lung 28.4% | HOP-62 NSCLC 28.2% | HOP-92 NSCLC 75.4% | A549/ATCC NSCLC 17.5% | 786-0 renal 14.3% | COLO 205 colon 16.3%

CCN(CC)c1ccc(/C=N/NC(=O)c2ccc(NS(C)(=O)=O)cc2)c(O)c1
inactive: NCI-H23 lung 23.3% | NCI-H226 lung 39.3% | NCI-H322M lung 25.2% | HOP-62 NSCLC 13.2% | HOP-92 NSCLC 38.9% | NCI-H522 lung 12.5% | A549/ATCC NSCLC 12.3%
active: NCI-H460 lung 3.18% | 786-0 renal 1.77% | COLO 205 colon 5.67%

CCOC(=O)c1c(NC(=O)c2cccc(C(F)(F)F)c2)sc2c3c(ccc12)OCN(C)C3
inactive: NCI-H23 lung 83.6% | NCI-H226 lung 77.8% | NCI-H322M lung 18% | HOP-92 NSCLC 15.2%
active: HOP-62 NSCLC -87.6% | NCI-H460 lung -75.9% | NCI-H522 lung -15% | A549/ATCC NSCLC -77.7% | 786-0 renal -71.9% | COLO 205 colon -57.6%

O=C(/C=C/c1ccc(F)cc1)Nc1cccc2cccnc12
inactive: NCI-H23 lung 91.6% | NCI-H226 lung 97.8% | NCI-H322M lung 101% | HOP-62 NSCLC 98.5% | NCI-H460 lung 89.4% | HOP-92 NSCLC 108% | NCI-H522 lung 97.5% | A549/ATCC NSCLC 107% | 786-0 renal 108% | COLO 205 colon 114%

CCS(=O)(=O)Nc1ccc(C(=O)CC2(O)C(=O)Nc3ccccc32)cc1 (stereo not given)
inactive: NCI-H23 lung 92.5% | NCI-H226 lung 91.5% | NCI-H322M lung 98.4% | HOP-62 NSCLC 94.6% | NCI-H460 lung 105% | HOP-92 NSCLC 38.2% | NCI-H522 lung 105% | A549/ATCC NSCLC 107% | 786-0 renal 108% | COLO 205 colon 93.8%

NC1=NC2(CCCC2)N(c2ccc(S(=O)(=O)Nc3nccs3)cc2)C(N)=N1
inactive: NCI-H23 lung 101% | NCI-H226 lung 100% | NCI-H322M lung 103% | HOP-62 NSCLC 110% | NCI-H460 lung 102% | HOP-92 NSCLC 113% | NCI-H522 lung 102% | A549/ATCC NSCLC 104% | 786-0 renal 105% | COLO 205 colon 113%

NC(N)=NS(=O)(=O)c1ccc(N=Nc2c(N)nn(-c3ccc([N+](=O)[O-])cc3[N+](=O)[O-])c2N)cc1
inactive: NCI-H23 lung 98.1% | NCI-H226 lung 93.3% | NCI-H322M lung 92.9% | HOP-62 NSCLC 104% | NCI-H460 lung 107% | HOP-92 NSCLC 88.2% | NCI-H522 lung 97.2% | A549/ATCC NSCLC 103% | 786-0 renal 103% | COLO 205 colon 106%

CCN(CC)CCOc1ccc(C(=C(c2ccccc2)C2CCCC2)c2ccc(OCCN(CC)CC)cc2)cc1
active: HOP-92 NSCLC -30.8% | NCI-H522 lung 2.43% | COLO 205 colon -83.9%
inactive: NCI-H23 lung 16.7% | NCI-H226 lung 12.8% | NCI-H322M lung 59.5% | HOP-62 NSCLC 50.2% | NCI-H460 lung 17.2% | A549/ATCC NSCLC 37.4% | 786-0 renal 62.6%

Cc1ccc(C(=O)CSc2nc3ccccc3c(=O)n2C)cc1
inactive: NCI-H23 lung 79.7% | NCI-H226 lung 78.5% | NCI-H322M lung 89.1% | HOP-62 NSCLC 94% | NCI-H460 lung 95.5% | HOP-92 NSCLC 79.6% | NCI-H522 lung 85.3% | A549/ATCC NSCLC 101% | 786-0 renal 97.9% | COLO 205 colon 119%

FC(F)(F)c1cc(Br)cc(-c2cc(-c3ccc4c(c3)OCCO4)[nH]n2)c1
inactive: NCI-H23 lung 40.1% | NCI-H226 lung 53.8% | NCI-H322M lung 45.4% | HOP-62 NSCLC 52.2% | HOP-92 NSCLC 32% | NCI-H522 lung 20.5% | A549/ATCC NSCLC 22.1% | 786-0 renal 28.3%
active: NCI-H460 lung 5.69% | COLO 205 colon -12.9%

O=C(/C=C/c1ccccc1)c1cccc(O)c1
inactive: NCI-H23 lung 104% | NCI-H226 lung 93.4% | NCI-H322M lung 93.4% | HOP-62 NSCLC 105% | NCI-H460 lung 101% | HOP-92 NSCLC 96.1% | NCI-H522 lung 95.1% | A549/ATCC NSCLC 92.7% | 786-0 renal 94.6% | COLO 205 colon 110%

CNC(=O)c1cc(Oc2ccc3c(c2)sc2nc(-c4ccc(N(C)C)cc4)cn23)ccn1
active: NCI-H460 lung 8.23% | NCI-H522 lung 3.82% | COLO 205 colon 8.9%
inactive: NCI-H23 lung 35.5% | NCI-H226 lung 36.2% | NCI-H322M lung 48.1% | HOP-62 NSCLC 45.4% | HOP-92 NSCLC 37.9% | A549/ATCC NSCLC 23.4% | 786-0 renal 31%
